# Reference: article PMC7862700, “An all-to-all approach to the identification of sequence-specific readers for epigenetic DNA modifications on cytosine”
# Legend:
# Assay in all cases: DAPPL (digital affinity profiling via proximity ligation, sequencing); 10 mM Tris-HCl pH 7.5, 50 mM NaCl, 1 mM DTT, 4% glycerol, room temperature, 30 min; GST-TFs on glutathione beads, 16-mer random dsDNA library, 0.1% formaldehyde crosslink after washing; high values mean tight binding
# [1] = target: T1, FLI1 (Homo sapiens, UniProt Q01543 1-452); conditions: protein: recombinant; tags: N-terminal GST; dsDNA, one strand shown
# T1 sequence: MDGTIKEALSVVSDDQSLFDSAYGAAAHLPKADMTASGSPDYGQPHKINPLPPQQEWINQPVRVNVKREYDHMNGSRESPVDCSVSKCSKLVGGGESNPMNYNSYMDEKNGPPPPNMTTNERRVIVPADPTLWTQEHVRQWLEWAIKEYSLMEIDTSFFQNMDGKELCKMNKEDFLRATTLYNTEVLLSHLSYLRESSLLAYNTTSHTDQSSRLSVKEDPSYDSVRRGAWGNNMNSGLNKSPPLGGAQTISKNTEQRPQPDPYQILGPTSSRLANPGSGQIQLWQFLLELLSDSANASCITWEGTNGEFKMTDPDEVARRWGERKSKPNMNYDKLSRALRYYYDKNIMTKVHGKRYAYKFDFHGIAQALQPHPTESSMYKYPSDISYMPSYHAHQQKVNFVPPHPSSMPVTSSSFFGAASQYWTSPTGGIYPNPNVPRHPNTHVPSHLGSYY
# In short: (§1)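 Human transcription factors fused to GST were expressed in yeast, captured on glutathione beads, given DNA barcodes and pooled with a GST-only negative control. Pools were incubated with 200 nmole of a 16-mer random double-stranded DNA library in Tris/NaCl/DTT/glycerol buffer at room temperature for 30 min. They were then washed, crosslinked with 0.1% formaldehyde, proximity-ligated (BsaI/T4 ligase, 1 h, 37 °C), PCR-amplified and sequenced on an Illumina NextSeq500. Binding signal is each 6-mer's read frequency for a factor divided by its frequency for the GST control.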
# [2] = target: T2, ELK1 (Homo sapiens, UniProt P19419 1-428); conditions: protein: recombinant; tags: N-terminal GST; dsDNA, one strand shown
# T2 sequence: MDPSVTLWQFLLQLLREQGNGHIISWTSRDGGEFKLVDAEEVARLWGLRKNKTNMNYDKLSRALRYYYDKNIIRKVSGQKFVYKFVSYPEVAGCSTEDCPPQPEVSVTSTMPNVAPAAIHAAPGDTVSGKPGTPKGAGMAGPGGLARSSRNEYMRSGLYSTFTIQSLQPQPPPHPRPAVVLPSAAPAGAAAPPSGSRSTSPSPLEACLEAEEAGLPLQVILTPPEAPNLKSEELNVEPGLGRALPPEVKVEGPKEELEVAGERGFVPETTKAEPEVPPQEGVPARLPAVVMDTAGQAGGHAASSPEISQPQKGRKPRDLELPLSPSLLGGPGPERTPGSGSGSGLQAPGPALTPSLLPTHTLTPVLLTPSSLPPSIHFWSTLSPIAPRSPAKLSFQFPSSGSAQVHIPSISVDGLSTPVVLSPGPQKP
# In short: as §1
# [3] = target: T3, GABPA (Homo sapiens, UniProt Q06546 1-454); conditions: protein: recombinant; tags: N-terminal GST; dsDNA, one strand shown
# T3 sequence: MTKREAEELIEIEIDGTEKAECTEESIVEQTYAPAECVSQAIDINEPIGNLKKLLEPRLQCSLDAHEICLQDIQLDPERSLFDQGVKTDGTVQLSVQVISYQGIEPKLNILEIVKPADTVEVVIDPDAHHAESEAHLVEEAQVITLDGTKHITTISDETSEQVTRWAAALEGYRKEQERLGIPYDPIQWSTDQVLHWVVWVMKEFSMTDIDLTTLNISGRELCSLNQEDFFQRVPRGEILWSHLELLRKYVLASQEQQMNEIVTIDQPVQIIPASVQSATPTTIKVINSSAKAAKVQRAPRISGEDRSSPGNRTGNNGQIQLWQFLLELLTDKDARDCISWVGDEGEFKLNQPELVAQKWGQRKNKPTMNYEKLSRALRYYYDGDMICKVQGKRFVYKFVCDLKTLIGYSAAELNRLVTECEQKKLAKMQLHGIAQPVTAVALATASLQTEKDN
# In short: as §1
# [4] = target: T4, ERG (Homo sapiens, UniProt P11308 1-479); conditions: protein: recombinant; tags: N-terminal GST; dsDNA, one strand shown
# T4 sequence: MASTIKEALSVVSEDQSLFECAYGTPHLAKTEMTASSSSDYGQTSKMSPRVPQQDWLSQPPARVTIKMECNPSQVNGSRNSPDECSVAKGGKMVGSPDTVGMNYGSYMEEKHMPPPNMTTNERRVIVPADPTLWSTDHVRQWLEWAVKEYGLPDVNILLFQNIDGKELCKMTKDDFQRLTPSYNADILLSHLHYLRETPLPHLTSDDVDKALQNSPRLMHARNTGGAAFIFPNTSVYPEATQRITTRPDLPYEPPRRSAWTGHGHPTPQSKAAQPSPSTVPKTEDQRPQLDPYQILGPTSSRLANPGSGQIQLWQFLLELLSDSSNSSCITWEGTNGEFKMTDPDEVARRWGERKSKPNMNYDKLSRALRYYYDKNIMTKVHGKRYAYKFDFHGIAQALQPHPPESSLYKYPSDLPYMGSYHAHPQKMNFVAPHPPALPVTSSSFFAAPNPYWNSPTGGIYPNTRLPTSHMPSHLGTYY
# In short: as §1
# [5] = target: ELF1 (Homo sapiens, UniProt P32519 1-619); conditions: protein: recombinant; tags: N-terminal GST; dsDNA, one strand shown
# Sequence of ELF1 (P32519 whole entry): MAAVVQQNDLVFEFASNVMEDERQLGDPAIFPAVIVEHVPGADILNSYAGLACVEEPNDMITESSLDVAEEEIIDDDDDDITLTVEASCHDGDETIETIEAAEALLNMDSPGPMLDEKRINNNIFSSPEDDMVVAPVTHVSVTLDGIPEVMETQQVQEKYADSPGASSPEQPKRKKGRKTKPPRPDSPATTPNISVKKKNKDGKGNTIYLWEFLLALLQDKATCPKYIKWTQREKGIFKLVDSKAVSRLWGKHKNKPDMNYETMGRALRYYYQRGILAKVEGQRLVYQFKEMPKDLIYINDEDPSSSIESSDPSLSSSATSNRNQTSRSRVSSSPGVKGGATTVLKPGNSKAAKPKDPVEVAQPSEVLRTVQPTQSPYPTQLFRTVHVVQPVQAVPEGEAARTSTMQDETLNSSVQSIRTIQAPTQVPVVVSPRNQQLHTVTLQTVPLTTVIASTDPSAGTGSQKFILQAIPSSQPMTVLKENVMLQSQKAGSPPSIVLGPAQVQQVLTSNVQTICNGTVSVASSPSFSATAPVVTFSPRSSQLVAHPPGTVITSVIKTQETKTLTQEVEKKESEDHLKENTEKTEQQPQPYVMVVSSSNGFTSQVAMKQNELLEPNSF
# In short: as §1
# [6] = target: T5, EHF (Homo sapiens, UniProt Q9NZC4 1-300); conditions: protein: recombinant; tags: N-terminal GST; dsDNA, one strand shown
# T5 sequence: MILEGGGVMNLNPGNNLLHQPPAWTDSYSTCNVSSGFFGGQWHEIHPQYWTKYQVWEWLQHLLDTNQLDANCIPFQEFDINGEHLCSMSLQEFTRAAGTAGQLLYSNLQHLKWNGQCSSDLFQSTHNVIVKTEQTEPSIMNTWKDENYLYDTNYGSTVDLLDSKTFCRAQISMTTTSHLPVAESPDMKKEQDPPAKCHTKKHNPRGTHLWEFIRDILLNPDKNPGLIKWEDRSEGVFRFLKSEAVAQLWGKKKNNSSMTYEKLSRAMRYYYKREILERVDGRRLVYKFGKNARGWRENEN
# In short: as §1
# [7] = target: SPI1 (Homo sapiens, UniProt P17947 1-270); conditions: protein: recombinant; tags: N-terminal GST; dsDNA, one strand shown
# In short: as §1
# [8] = target: SPIB (Homo sapiens, UniProt Q01892 1-262); conditions: protein: recombinant; tags: N-terminal GST; dsDNA, one strand shown
# Sequence of SPIB (Q01892 whole entry): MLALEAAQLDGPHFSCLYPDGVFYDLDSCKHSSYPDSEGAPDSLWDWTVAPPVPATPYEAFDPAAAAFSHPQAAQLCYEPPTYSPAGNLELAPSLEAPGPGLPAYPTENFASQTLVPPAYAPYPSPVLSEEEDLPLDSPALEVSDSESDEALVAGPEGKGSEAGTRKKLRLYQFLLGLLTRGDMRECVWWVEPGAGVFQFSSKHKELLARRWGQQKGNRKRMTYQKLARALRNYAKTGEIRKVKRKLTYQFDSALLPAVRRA
# In short: as §1
# [9] = target: T6, ELK3 (Homo sapiens, UniProt P41970 1-407); conditions: protein: recombinant; tags: N-terminal GST; dsDNA, one strand shown
# T6 sequence: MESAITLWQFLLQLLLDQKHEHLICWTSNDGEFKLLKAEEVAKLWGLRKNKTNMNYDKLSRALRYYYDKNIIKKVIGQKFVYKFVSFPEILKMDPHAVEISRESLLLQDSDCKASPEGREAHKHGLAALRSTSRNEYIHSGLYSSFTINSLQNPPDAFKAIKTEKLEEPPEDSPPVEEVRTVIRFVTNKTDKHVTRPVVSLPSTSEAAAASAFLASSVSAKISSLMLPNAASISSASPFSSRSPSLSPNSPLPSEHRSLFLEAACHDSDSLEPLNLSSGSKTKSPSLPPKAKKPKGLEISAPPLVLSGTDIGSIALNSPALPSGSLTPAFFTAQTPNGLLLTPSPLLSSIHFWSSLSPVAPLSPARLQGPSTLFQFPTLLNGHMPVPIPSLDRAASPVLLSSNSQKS
# In short: as §1
# [10] = target: T7, FEV (Homo sapiens, UniProt Q99581 1-238); conditions: protein: recombinant; tags: N-terminal GST; dsDNA, one strand shown
# T7 sequence: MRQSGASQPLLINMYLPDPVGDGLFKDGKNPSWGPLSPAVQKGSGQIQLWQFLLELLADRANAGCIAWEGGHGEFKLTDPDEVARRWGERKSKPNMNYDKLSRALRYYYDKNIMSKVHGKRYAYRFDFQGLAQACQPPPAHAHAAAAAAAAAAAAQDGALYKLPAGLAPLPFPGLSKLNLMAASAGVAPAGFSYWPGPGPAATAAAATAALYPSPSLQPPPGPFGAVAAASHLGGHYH
# In short: as §1
# [11] = target: ETV5 (Homo sapiens, UniProt P41161 1-510); conditions: protein: recombinant; tags: N-terminal GST; dsDNA, one strand shown
# Sequence of ETV5 (P41161 whole entry): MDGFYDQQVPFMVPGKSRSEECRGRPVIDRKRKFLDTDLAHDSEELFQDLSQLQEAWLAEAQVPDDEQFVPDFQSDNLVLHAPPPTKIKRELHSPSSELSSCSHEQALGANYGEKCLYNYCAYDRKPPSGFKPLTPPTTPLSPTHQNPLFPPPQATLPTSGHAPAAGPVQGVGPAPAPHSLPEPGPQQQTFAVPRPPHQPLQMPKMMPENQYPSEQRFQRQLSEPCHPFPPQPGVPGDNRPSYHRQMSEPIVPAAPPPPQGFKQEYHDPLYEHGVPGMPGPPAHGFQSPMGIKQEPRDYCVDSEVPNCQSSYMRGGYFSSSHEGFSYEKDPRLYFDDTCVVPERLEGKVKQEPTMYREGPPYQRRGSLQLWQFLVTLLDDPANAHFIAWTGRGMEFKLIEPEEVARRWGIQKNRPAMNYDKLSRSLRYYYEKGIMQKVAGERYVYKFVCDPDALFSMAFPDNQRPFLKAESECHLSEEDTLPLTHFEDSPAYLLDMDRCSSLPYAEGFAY
# In short: as §1
# [12] = target: HSF1 (Homo sapiens, UniProt Q00613 1-529); conditions: protein: recombinant; tags: N-terminal GST; chain copies: 3; dsDNA, one strand shown
# Sequence of HSF1 (Q00613 whole entry): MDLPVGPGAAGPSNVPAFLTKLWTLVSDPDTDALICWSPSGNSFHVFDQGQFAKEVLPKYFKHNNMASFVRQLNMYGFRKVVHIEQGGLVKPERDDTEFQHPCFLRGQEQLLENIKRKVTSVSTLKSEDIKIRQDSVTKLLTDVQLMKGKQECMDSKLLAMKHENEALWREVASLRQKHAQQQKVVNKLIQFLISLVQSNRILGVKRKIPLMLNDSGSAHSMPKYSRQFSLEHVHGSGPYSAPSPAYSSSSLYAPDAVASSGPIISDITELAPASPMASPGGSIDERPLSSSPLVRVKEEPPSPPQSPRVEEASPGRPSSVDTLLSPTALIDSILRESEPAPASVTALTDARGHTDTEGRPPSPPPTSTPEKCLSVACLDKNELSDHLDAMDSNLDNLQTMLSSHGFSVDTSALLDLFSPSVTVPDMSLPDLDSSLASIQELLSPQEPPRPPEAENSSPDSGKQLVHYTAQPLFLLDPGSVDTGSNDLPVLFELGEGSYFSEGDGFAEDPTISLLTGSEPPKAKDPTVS
# In short: as §1
# [13] = target: T8, SPIC (Homo sapiens, UniProt Q8N5J4 1-248); conditions: protein: recombinant; tags: N-terminal GST; dsDNA, one strand shown
# T8 sequence: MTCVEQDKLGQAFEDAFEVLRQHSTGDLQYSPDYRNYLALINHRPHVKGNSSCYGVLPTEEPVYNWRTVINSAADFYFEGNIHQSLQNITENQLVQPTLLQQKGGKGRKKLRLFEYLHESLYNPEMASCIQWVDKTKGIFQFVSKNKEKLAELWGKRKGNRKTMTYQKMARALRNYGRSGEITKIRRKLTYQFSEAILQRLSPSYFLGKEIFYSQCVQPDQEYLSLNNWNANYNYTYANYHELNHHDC
# In short: as §1
# [14] = target: ELF4 (Homo sapiens, UniProt Q99607 1-663); conditions: protein: recombinant; tags: N-terminal GST; dsDNA, one strand shown
# Sequence of ELF4 (Q99607 whole entry): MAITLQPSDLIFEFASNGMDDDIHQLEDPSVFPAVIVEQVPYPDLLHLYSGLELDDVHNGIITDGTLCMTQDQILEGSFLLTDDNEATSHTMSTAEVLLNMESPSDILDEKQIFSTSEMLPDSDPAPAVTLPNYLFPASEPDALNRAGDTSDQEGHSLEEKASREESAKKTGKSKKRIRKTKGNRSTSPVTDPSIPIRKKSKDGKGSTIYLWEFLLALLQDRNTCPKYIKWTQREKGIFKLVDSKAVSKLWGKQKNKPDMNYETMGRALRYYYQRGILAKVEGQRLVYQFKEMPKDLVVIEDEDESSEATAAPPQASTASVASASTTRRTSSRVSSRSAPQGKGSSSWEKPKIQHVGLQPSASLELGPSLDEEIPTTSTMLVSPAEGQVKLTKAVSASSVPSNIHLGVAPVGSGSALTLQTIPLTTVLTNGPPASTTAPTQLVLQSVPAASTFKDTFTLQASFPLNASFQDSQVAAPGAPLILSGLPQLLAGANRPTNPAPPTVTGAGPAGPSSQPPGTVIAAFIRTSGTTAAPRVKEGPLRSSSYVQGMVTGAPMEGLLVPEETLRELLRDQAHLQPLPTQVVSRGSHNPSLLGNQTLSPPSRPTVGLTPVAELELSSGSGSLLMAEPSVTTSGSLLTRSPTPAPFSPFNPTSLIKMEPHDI
# In short: as §1
# [15] = target: T9, ELK4 (Homo sapiens, UniProt P28324-2 1-405); conditions: protein: recombinant; tags: N-terminal GST; dsDNA, one strand shown
# T9 sequence: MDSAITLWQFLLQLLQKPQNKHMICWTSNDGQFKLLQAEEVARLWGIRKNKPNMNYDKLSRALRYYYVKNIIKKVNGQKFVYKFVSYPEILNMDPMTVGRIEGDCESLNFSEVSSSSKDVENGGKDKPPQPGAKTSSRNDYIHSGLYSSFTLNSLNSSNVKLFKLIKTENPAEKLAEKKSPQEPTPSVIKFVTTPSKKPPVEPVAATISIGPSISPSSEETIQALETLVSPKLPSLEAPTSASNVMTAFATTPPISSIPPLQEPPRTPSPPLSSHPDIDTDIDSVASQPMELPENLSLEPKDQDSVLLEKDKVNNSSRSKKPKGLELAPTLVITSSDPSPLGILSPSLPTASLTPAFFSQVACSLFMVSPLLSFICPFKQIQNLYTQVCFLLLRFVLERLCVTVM
# In short: as §1
# [16] = target: T10, ETV2 (Homo sapiens, UniProt O00321 1-342); conditions: protein: recombinant; tags: N-terminal GST; dsDNA, one strand shown
# T10 sequence: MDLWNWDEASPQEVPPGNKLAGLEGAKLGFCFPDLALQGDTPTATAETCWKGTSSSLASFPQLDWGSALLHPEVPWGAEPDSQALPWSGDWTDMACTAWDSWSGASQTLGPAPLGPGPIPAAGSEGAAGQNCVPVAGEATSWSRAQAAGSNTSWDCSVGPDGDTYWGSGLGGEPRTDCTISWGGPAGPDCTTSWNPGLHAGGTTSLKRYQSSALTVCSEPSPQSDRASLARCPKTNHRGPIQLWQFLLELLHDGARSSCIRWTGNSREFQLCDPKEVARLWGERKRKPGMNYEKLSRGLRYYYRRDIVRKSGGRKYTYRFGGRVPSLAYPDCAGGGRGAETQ
# In short: as §1
# [17] = target: T11, ELF3 (Homo sapiens, UniProt P78545 1-371); conditions: protein: recombinant; tags: N-terminal GST; dsDNA, one strand shown
# T11 sequence: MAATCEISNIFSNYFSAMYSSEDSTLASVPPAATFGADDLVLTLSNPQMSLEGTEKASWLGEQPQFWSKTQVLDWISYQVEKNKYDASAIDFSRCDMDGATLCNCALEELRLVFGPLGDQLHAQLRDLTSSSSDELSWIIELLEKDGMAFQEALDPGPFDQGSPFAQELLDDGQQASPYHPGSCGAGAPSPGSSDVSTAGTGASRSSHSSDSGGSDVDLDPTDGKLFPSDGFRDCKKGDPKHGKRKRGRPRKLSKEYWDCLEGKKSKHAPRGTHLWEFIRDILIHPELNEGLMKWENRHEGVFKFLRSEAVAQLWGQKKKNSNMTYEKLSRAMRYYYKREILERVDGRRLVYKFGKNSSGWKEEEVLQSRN
# In short: as §1
# [18] = target: CRX (Homo sapiens, UniProt O43186 1-299); conditions: protein: recombinant; tags: N-terminal GST; dsDNA, one strand shown
# Sequence of CRX (O43186 whole entry): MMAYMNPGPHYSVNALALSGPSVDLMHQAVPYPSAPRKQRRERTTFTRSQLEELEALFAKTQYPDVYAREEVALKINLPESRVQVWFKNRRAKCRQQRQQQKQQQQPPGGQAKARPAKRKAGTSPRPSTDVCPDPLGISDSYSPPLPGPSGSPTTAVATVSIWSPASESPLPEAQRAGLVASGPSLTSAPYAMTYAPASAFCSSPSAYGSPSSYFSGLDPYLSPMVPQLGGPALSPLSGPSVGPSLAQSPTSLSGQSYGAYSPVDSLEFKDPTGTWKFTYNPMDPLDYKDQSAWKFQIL
# In short: as §1
# [19] = target: ETV1 (Homo sapiens, UniProt P50549 1-477); conditions: protein: recombinant; tags: N-terminal GST; dsDNA, one strand shown
# Sequence of ETV1 (P50549 whole entry): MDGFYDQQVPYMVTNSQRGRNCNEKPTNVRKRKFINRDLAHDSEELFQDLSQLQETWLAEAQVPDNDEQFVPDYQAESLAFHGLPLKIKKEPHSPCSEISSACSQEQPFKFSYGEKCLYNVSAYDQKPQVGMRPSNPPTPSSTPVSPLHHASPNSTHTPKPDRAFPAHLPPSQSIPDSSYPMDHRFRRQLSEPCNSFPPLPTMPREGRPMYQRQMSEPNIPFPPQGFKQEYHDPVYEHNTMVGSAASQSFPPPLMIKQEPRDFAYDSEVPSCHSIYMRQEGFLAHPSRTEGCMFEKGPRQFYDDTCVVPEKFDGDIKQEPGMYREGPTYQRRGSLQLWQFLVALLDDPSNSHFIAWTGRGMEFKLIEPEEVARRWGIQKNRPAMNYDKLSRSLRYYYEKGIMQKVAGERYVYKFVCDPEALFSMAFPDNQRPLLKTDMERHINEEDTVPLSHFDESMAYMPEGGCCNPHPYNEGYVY
# In short: as §1
sequence,measurement,setting,value
TTCTAT,binding signal,[1],"1.4 fold enrichment (6-mer frequency, TF over GST control)"
same,binding signal,[2],"1.49 fold enrichment (6-mer frequency, TF over GST control)"
same,binding signal,[3],"1.31 fold enrichment (6-mer frequency, TF over GST control)"
same,binding signal,[4],"1.26 fold enrichment (6-mer frequency, TF over GST control)"
same,binding signal,[5],"1.46 fold enrichment (6-mer frequency, TF over GST control)"
same,binding signal,[6],"1.42 fold enrichment (6-mer frequency, TF over GST control)"
same,binding signal,[7],"1.36 fold enrichment (6-mer frequency, TF over GST control)"
same,binding signal,[8],"1.41 fold enrichment (6-mer frequency, TF over GST control)"
same,binding signal,[9],"1.35 fold enrichment (6-mer frequency, TF over GST control)"
same,binding signal,[10],"1.4 fold enrichment (6-mer frequency, TF over GST control)"
same,binding signal,[11],"1.43 fold enrichment (6-mer frequency, TF over GST control)"
same,binding signal,[12],"2.05 fold enrichment (6-mer frequency, TF over GST control)"
same,binding signal,[13],"1.44 fold enrichment (6-mer frequency, TF over GST control)"
same,binding signal,[14],"1.4 fold enrichment (6-mer frequency, TF over GST control)"
same,binding signal,[15],"1.52 fold enrichment (6-mer frequency, TF over GST control)"
same,binding signal,[16],"1.32 fold enrichment (6-mer frequency, TF over GST control)"
same,binding signal,[17],"1.28 fold enrichment (6-mer frequency, TF over GST control)"
same,binding signal,[18],"1.67 fold enrichment (6-mer frequency, TF over GST control)"
same,binding signal,[19],"1.3 fold enrichment (6-mer frequency, TF over GST control)"
